{"source": "PubChem BioAssay AID720550", "about": "(National Center for Advancing Translational Sciences (NCATS), 2013)", "note": "Records with an inconclusive call do not appear. Active and inactive are the calls of the source. The call rests on the fitted dose curve; in most records, active means well fitted curve in the direction sought with a large enough effect; inconclusive means small, poorly fitted or top-dose-only effect, or another doubt; inactive means no such curve, though single readings can be large or run the other way.", "data": [{"experiment": "qHTS for Inhibitors of Bloom's syndrome helicase (BLM): Thiazole Orange DNA Binding Counterscreen for SAR.", "details": "fluorescence; Potency: Thiazole orange DNA displacement; series mostly up to 57.1 µM; activity change, negative = displacement: at the top concentration", "procedure,_shortened": "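Counterscreen for nonspecific DNA binding: thiazole orange (100 nM) pre-bound to 50 nM unlabeled DNA, test compound added, 15 min room-temperature incubation, then ex 480/em 530 nm fluorescence measured; lack of displacement preferred.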", "values": [{"smiles": "O=C(Nc1ccccc1)Nc1nnc(-c2ccncc2)s1", "activity change, negative = displacement": "4.99% (inactive)"}, {"smiles": "O=C(Nc1ccc2ccccc2c1)Nc1nnc(-c2ccc(O)cc2)s1", "activity change, negative = displacement": "62.3% (inactive)"}, {"smiles": "Cc1cc(NC(=O)Nc2nnc(C3CCCCC3)s2)ccc1Cl", "activity change, negative = displacement": "100% (inactive)"}, {"smiles": "O=C(Nc1nnc(-c2ccncc2)s1)Nc1ccc(Cl)cc1F", "activity change, negative = displacement": "61.6% (inactive)"}, {"smiles": "O=C(Nc1ccc(Cl)c([N+](=O)[O-])c1)Nc1cccc(-c2ccncc2)n1", "activity change, negative = displacement": "-18.5% (inactive)"}, {"smiles": "N#Cc1cccc(NC(=O)Nc2nnc(-c3ccncc3)s2)c1", "activity change, negative = displacement": "26.6% (inactive)"}, {"smiles": "O=C(Nc1ccc2ccccc2c1)Nc1nnc(-c2ccncc2)o1", "activity change, negative = displacement": "1.59% (inactive)"}, {"smiles": "O=C(Nc1ccc2ccccc2c1)Nc1nnc(-c2ccncc2)s1", "activity change, negative = displacement": "-2.58% (inactive)"}, {"smiles": "O=C(Nc1nnc(-c2ccncc2)s1)Nc1cc(C(F)(F)F)ccc1F", "activity change, negative = displacement": "20% (inactive)"}, {"smiles": "O=C(Nc1ccc(Cl)c(C(F)(F)F)c1)Nc1nnc(-c2cccnc2)s1", "activity change, negative = displacement": "83.1% (inactive)"}, {"smiles": "N#Cc1cc(NC(=O)Nc2nnc(-c3ccncc3)s2)ccc1Cl", "activity change, negative = displacement": "-24% (inactive)"}, {"smiles": "O=C(Nc1ccc(Cl)c(Cl)c1)Nc1nnc(C2CCCCC2)s1", "activity change, negative = displacement": "46.9% (inactive)"}, {"smiles": "O=C(Nc1ccc(N2CCOCC2)c(C(F)(F)F)c1)Nc1nnc(-c2ccncc2)s1", "Potency": "4.08 µM (active)"}, {"smiles": "O=C(Nc1ccc2ccccc2c1)Nc1nnc(-c2ccccc2)s1", "activity change, negative = displacement": "93% (inactive)"}, {"smiles": "COc1ccc(NC(=O)Nc2ccc(-c3nc4ccccc4[nH]3)cc2)cc1OC", "activity change, negative = displacement": "-11.4% (inactive)"}, {"smiles": "O=C(Nc1ccc(-c2cn[nH]c2)c(C(F)(F)F)c1)Nc1nnc(-c2ccncc2)s1", "activity change, negative = displacement": "35.2% (inactive)"}, {"smiles": "O=C(Nc1ccc(Br)cc1)Nc1nnc(-c2ccncc2)s1", "activity change, negative = displacement": "62.4% (inactive)"}, {"smiles": "O=C(Nc1ccc2sccc2c1)Nc1nnc(-c2ccncc2)s1", "activity change, negative = displacement": "5.03% (inactive)"}]}]}
